This is an account of results in the supplement of paper PMC9023506.

Structures can show the parent of a compound that is named as a salt.

The first assay deals with Danio rerio larvae (5 dpf). Nature of the assay: startle response to 20-s acoustic pulses, difference vs DMSO (percentage points (treated minus DMSO)); higher = more of the behaviour than the DMSO vehicle control. Particulars: 10 µM; exposure time: 3 h pre-incubation + 3 h imaging. A digest of the protocol: (§1)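 5-dpf wild-type zebrafish larvae in 96-well ProxiPlates were exposed to library drugs at 10 µM (diluted 1000× from DMSO stocks into egg water). There were 48 larvae per drug, exposed 3 h before and 3 h during imaging at 28.5 °C. Images taken every 6 s covered a 3-h program of rest, moving coloured lines and acoustic pulses, and an ImageJ macro scored movement and upper-half location. Each behaviour score is the treated-group mean minus the DMSO vehicle mean, in percentage points.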
Consider `CN(C)CC/C=C1/c2ccccc2COc2ccc(CC(=O)O)cc21` [Olopatadine hydrochloride], for which the “startle response to 20-s acoustic pulses” value stood at 0.514.

On to `O=C(O)CCCc1ccccc1` [Sodium 4-Phenylbutyrate], for which the “startle response to 20-s acoustic pulses” value is -5.04.

For `O=C(O)C[C@H](O)C[C@H](O)/C=C/c1c(C2CC2)nc2ccccc2c1-c1ccc(F)cc1` [Pitavastatin calcium], the “startle response to 20-s acoustic pulses” value amounted to 1.52.

`C/C(O)=C(\C#N)C(=O)Nc1ccc(C(F)(F)F)cc1` [Teriflunomide]: the “startle response to 20-s acoustic pulses” value is -4.42.

In the case of `COc1ccc(Cl)cc1C(=O)NCCc1ccc(S(=O)(=O)NC(=O)NC2CCCCC2)cc1` [Glibenclamide], the “startle response to 20-s acoustic pulses” value was 6.49.

Take `CCOc1nc2cccc(C(=O)O)c2n1Cc1ccc(-c2ccccc2-c2nnn[nH]2)cc1` [Candesartan]: the “startle response to 20-s acoustic pulses” value amounted to 10.6.

`CCOc1ccccc1OCCN[C@H](C)Cc1ccc(OC)c(S(N)(=O)=O)c1` [Tamsulosin hydrochloride]: the “startle response to 20-s acoustic pulses” value was determined as 3.87.

As to `NC(=O)OCC(COC(N)=O)c1ccccc1` [Felbamate], the “startle response to 20-s acoustic pulses” value stood at 2.22.

With `CC(C)(C#N)c1cc(Cn2cncn2)cc(C(C)(C)C#N)c1` [Anastrozole], the “startle response to 20-s acoustic pulses” value was -0.38.

On to `CCOC(=O)c1ncn2c1CN(C)C(=O)c1cc(F)ccc1-2` [Flumazenil], for which the “startle response to 20-s acoustic pulses” value was -1.57.

As for `Clc1ccc2nsnc2c1NC1=NCCN1` [Tizanidine hydrochloride], the “startle response to 20-s acoustic pulses” value was -1.69.

`CN(C)CCc1c[nH]c2ccc(C[C@H]3COC(=O)N3)cc12` [Zolmitriptan]: the “startle response to 20-s acoustic pulses” value amounted to 2.21.

As for `CCCC1O[C@@H]2C[C@H]3[C@@H]4CCC5=CC(=O)C=C[C@]5(C)[C@H]4[C@@H](O)C[C@]3(C)[C@]2(C(=O)CO)O1` (stereo partly drawn) [Budesonide], the “startle response to 20-s acoustic pulses” value is -5.65.

In the next assay the test system is Danio rerio larvae (5 dpf). The assay can be described thus: optomotor response to fast red moving lines, difference vs DMSO (percentage points (treated minus DMSO)); higher = more of the behaviour than the DMSO vehicle control. The following applies: 10 µM; exposure time: 3 h pre-incubation + 3 h imaging. A digest of the protocol:
as §1
For the compound `CCCc1nc2c(C)cc(-c3nc4ccccc4n3C)cc2n1Cc1ccc(-c2ccccc2C(=O)O)cc1` [Telmisartan], the optomotor response amounted to 7.51.

For `CCOC(=O)[C@H](CCc1ccccc1)N[C@H]1CCc2ccccc2N(CC(=O)O)C1=O` [Benazepril hydrochloride], the optomotor response was -1.29.

With `O=C(O)C[C@H](O)C[C@H](O)/C=C/c1c(C2CC2)nc2ccccc2c1-c1ccc(F)cc1` [Pitavastatin calcium], the optomotor response was found to be 9.78.

Regarding `C/C(O)=C(\C#N)C(=O)Nc1ccc(C(F)(F)F)cc1` [Teriflunomide], the optomotor response is -7.56.

Consider `C#CCN[C@@H]1CCc2ccccc21` [Rasagiline mesylate], for which the optomotor response was 0.354.

`NC(=O)OCC(COC(N)=O)c1ccccc1` [Felbamate]: the optomotor response is 8.45.

Consider `Cc1ccc(-c2cc(C(F)(F)F)nn2-c2ccc(S(N)(=O)=O)cc2)cc1` [Celecoxib], for which the optomotor response is -11.4.

Take `CC(=O)S[C@@H]1CC2=CC(=O)CC[C@]2(C)[C@H]2CC[C@@]3(C)[C@@H](CC[C@@]34CCC(=O)O4)[C@H]12` [Spironolactone]: the optomotor response was -11.3.

For the compound `CN1CCC[C@@H]1Cc1c[nH]c2ccc(CCS(=O)(=O)c3ccccc3)cc12` [Eletriptan hydrobromide], the optomotor response is -9.58.

Turning to `CCCCc1nc(Cl)c(CO)n1Cc1ccc(-c2ccccc2-c2nnn[nH]2)cc1` [Losartan potassium], the optomotor response is -3.43.
